{"source": "PubChem BioAssay (EPA / NIEHS)", "note": "Records with an inconclusive call do not appear. Calls of active or inactive are those of the source. The calls were made as follows: active = hit-call score of the fitted dose curve at least 0.9, where 1 is the maximum; inconclusive = response in the unintended direction; inactive = score below 0.9.", "data": [{"molecular_target": "human Constitutive Androstane Receptor (CAR), NR1I3 (gene 9970) (UniProt Q14994)", "sequence (Q14994 whole entry, looked up)": "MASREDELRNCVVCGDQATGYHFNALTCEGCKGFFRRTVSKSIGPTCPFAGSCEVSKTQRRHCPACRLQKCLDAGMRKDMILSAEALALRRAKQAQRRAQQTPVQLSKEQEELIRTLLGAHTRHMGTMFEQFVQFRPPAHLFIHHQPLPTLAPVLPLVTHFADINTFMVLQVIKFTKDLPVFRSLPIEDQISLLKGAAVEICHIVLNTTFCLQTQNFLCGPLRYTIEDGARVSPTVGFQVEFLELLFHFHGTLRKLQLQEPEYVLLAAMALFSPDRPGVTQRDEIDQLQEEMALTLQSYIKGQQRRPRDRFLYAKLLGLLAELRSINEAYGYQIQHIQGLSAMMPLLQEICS", "assay": "NVS_NR_hCAR_Antagonist: NovaScreen (NVS) Nuclear Receptor Binding Assay for human Constitutive Androstane Receptor Antagonism (CAR) (AID 2283344)", "protocol": "NVS_NR_hCAR_Antagonist is a biochemical, single-readout assay that uses extracted gene-proteins in a cell-free assay. Measurements were taken 1 hour after chemical dosing in a 384-well plate.NVS_NR_hCAR_Antagonist is one of one assay component(s) measured or calculated from the NVS_NR_hCAR_Antagonist assay. It is designed to make measurements of fluorescent resonance energy transfer, a form of binding reporter, as detected with fluorescent resonance energy transfer signals by Time-Resolved Fluorescence Resonance Energy Transfer (TR-FRET) technology.Data from the assay component NVS_NR_hCAR_Antagonist was analyzed into 1 assay endpoint. This assay endpoint, NVS_NR_hCAR_Antagonist, was analyzed in the positive analysis fitting direction relative to DMSO as the negative control and baseline of activity. Using a type of binding reporter, loss-of-signal activity can be used to understand changes in the binding as they relate to the gene NR1I3. Furthermore, this assay endpoint can be referred to as a primary readout, because the performed assay has only produced 1 assay endpoint. To generalize the intended target to other relatable targets, this assay endpoint is annotated to the nuclear receptor intended target family, where the subfamily is non-steroidal.\nBinding assays used specific radioligands (tritiated, iodinated) with non-radioactive competitive displacement ligands in agonist or antagonist protocols (as indicated) and various reference compounds and inhibitors to titrate specific binding to receptors and transporters. Most enzyme assays (CYPs, kinases, phosphatases, proteases, HDACs) used recombinant protein and specific substrates (fluorescence mostly, some colorimetric and radioactive) and inhibitors, followed by a biochemical separation of substrate and product. All assays for the biochemical HTS were initially run in duplicate at a single concentration (10 uM for CYP450 assays and 25 uM for all others). […] Each assay was run with positive and negative controls, and concurrent controls on every plate. The follow-up (secondary) screen tested active chemical-pairs in concentration series, as well as a few additional assays not tested in the primary screen, some selected negative inactives, and several cases re-run in the concentration series for confirmatory purposes.", "values": [{"smiles": "CCCCOCN(C(=O)CCl)c1c(CC)cccc1CC", "AC50": "14.6 µM (active)"}, {"smiles": "COC(=O)NS(=O)(=O)c1ccc(N)cc1", "outcome": "inactive"}, {"smiles": "CCC(C)n1c(=O)[nH]c(C)c(Br)c1=O", "note": "(stereo not drawn)", "outcome": "inactive"}, {"smiles": "N#Cc1c(Cl)cccc1Cl", "outcome": "inactive"}, {"smiles": "COP(=S)(OC)SCn1nnc2ccccc2c1=O", "outcome": "inactive"}, {"smiles": "CCOP(=O)(OCC)Oc1nc(Cl)c(Cl)cc1Cl", "AC50": "16.1 µM (active)"}, {"smiles": "O=C1C2CC=CCC2C(=O)N1SC(Cl)(Cl)Cl", "note": "(stereo not drawn)", "outcome": "inactive"}, {"smiles": "CC(C)(C)C(=O)C(Oc1ccc(Cl)cc1)n1cncn1", "note": "(stereo not drawn)", "outcome": "inactive"}, {"smiles": "COC(=O)c1c(C(F)F)nc(C(F)(F)F)c(C2=NCCS2)c1CC(C)C", "outcome": "inactive"}, {"smiles": "CNC(=O)Oc1cccc2ccccc12", "outcome": "inactive"}, {"smiles": "CC(C)=CC1C(C(=O)OCc2coc(Cc3ccccc3)c2)C1(C)C", "note": "(stereo not drawn)", "outcome": "inactive"}, {"smiles": "CC(C)Oc1cccc(NC(=O)c2ccccc2C(F)(F)F)c1", "outcome": "inactive"}, {"smiles": "C=C(C)CN(CC)c1c([N+](=O)[O-])cc(C(F)(F)F)cc1[N+](=O)[O-]", "outcome": "inactive"}, {"smiles": "CCOc1cc(C(C)(C)C)ccc1C1COC(c2c(F)cccc2F)=N1", "note": "(stereo not drawn)", "outcome": "inactive"}, {"smiles": "COP(=S)(OC)Oc1ccc([N+](=O)[O-])c(C)c1", "outcome": "inactive"}, {"smiles": "CCCCC(C#N)(Cn1cncn1)c1ccc(Cl)cc1", "note": "(stereo not drawn)", "outcome": "inactive"}, {"smiles": "CN=C=S", "outcome": "inactive"}, {"smiles": "CCOc1nc(F)cc2nc(S(=O)(=O)Nc3c(Cl)cccc3Cl)nn12", "outcome": "inactive"}, {"smiles": "CC(C)NC(=O)N1CC(=O)N(c2cc(Cl)cc(Cl)c2)C1=O", "outcome": "inactive"}, {"smiles": "CC(C)C1(C)N=C(c2ncccc2C(=O)O)NC1=O", "note": "(stereo not drawn)", "outcome": "inactive"}, {"smiles": "COCC(=O)N(c1c(C)cccc1C)C(C)C(=O)OC", "note": "(stereo not drawn)", "outcome": "inactive"}, {"smiles": "CCN(CC)C(=O)C(C)Oc1cccc2ccccc12", "note": "(stereo not drawn)", "AC50": "34.2 µM (active)"}, {"smiles": "CCOC(=O)C(C)OC(=O)c1cc(Oc2ccc(C(F)(F)F)cc2Cl)ccc1[N+](=O)[O-]", "note": "(stereo not drawn)", "outcome": "inactive"}]}]}
